Many of the other results were omitted from the sample, so hits are more common in it than they were.
Artemis endo inh = Artemis (human) endonuclease inhibition | AID 686954 | inhibition, % at 10 µM | recombinant Artemis, quenched FAM hairpin cleavage fluorescence | Q96SD1 | 30,000 compounds, 0.78% hits;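 active = at 10 µM dose, at least 30% inhibition, measured as corrected fluorescence normalized to stimulator and neutral control wells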
Target sequence (Q96SD1 whole entry, looked up): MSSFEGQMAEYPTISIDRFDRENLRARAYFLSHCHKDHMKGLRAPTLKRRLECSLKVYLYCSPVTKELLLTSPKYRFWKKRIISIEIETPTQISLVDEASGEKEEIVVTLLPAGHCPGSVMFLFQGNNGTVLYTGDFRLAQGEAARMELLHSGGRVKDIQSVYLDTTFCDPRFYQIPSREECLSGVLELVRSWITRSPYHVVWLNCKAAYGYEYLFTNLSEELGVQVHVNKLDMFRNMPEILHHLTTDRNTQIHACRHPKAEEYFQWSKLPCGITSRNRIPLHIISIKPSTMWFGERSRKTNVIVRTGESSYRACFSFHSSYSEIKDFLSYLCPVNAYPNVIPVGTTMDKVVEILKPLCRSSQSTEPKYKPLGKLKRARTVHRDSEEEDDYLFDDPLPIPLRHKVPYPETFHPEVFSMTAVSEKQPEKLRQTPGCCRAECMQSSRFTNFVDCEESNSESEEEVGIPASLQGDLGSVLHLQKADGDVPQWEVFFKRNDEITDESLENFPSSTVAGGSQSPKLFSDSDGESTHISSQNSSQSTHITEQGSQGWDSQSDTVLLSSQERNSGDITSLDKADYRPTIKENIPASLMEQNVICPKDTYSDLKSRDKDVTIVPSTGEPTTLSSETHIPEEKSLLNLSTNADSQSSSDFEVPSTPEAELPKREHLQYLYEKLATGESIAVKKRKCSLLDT
Hits are given with their value; i = inactive.

SMILES	Artemis endo inh
O=C(O)CCC(=O)Nc1nc(-c2ccccc2)cs1	i
CC(C)(C)NC(=O)C1Cc2ccccc2CN1C(=O)Nc1ccccc1Cl (configuration not stated)	i
CCOC(=O)/C=c1\s/c(=C(\C#N)C(=O)OCC)n(-c2ccccc2)c1=O	31.1
CSC1=N/C(=C\c2ccc(C)cc2)C(=O)S1	i
COc1ccc(C2CC(c3ccc(Cl)cc3)Nc3nc(NC(=O)c4ccco4)nn32)cc1 (configuration not stated)	54.5
N#CC1(Cc2ccc(Cl)cc2)c2ccccc2C=CN1C(=O)c1ccccc1 (configuration not stated)	i
CCn1c2ccccc2c2cc(NS(=O)(=O)c3ccccc3C)ccc21	i
O=C(Nc1ccc(Br)cc1)c1ccc(N2C(=O)C3CC=C(Cl)CC3C2=O)cc1 (configuration not stated)	i
Oc1ccc2ccccc2c1/C=N/c1nc2c(s1)CCCC2	62.5
CCOc1cc(/C=C2\N=C(SC)SC2=O)cc([N+](=O)[O-])c1OC(C)=O	33.4
COC(=O)C(CC(=O)c1ccc(Cl)cc1)c1ccc(C(C)C)cc1 (configuration not stated)	i
Cc1ccc(-c2cc(C(=O)n3cnc4ccccc43)c3ccccc3n2)cc1C	i
O=S(c1ccc2ccccc2c1)c1cnns1 (configuration not stated)	i
CCN(CC)S(=O)(=O)c1ccc(NC(=O)CC(NC(C)=O)c2ccccc2)cc1 (configuration not stated)	i
COC(=O)CN(C(=O)CSc1nnc(-c2cccc(OC)c2)o1)c1ccc(OC)cc1	34.2
COCCn1c(SCC(=O)Nc2ccc(S(=O)(=O)N(C)C)cc2)nc2ccccc21	i
CC(=O)NCCOc1c(C)cc(S(N)(=O)=O)cc1C	i
O=C(CSc1ccc(Cl)cc1Cl)N1CCC(c2nc3ccccc3s2)CC1	i
C=CCSC1=N/C(=C\c2ccc(C)o2)C(=O)S1	i
Cc1ccc(C(=O)c2cn[nH]c2-c2ccccc2O)cc1	i
c1ccc(CN2CCN(c3nc(-c4ccccc4)nc4ccccc34)CC2)cc1	i
COc1ccc(C(=O)CSc2nnc(-c3ccccc3)o2)cc1	i
N#Cc1c(NCCN)nc(-c2ccccc2)c2c1CCCC2	i
CCCOc1ccc(-c2nnc(N)s2)cc1	i
CCCCn1c2nc3ccccc3nc2c2c(=O)n(CCC)cnc21	i
SMILES	Artemis endo inh
Clc1ccc(Sc2cc(Cl)c(-c3ccccc3)nn2)cc1	i
CCn1c(SCC(=O)Nc2sc3c(c2C#N)CCCC3)nnc1-c1ccco1	i
COc1ccc(C(=O)c2ccc(Cl)cc2)cc1	i
CCOC(=O)c1c(O)c2ccccc2n(-c2ccccc2)c1=O	i
COc1ccc(N(CC(=O)Nc2ccc(S(=O)(=O)N3CCOCC3)cc2)S(=O)(=O)c2ccccc2)cc1	i
COc1ccc(C)cc1-n1c(N)c(C#N)c(C#N)c1-c1ccc(OC)c(OC)c1OC	i
O=[N+]([O-])CC(=Nc1ccc(Cl)cc1)N/N=C\c1oc(O)c2ccccc12	34.8
c1ccc(-c2nc(N3CCOCC3)c3ccccc3n2)nc1	i
COc1ccc(-n2c(SCC(=O)Nc3sc4c(c3C#N)CCCC4)nnc2-c2ccccc2OC)cc1	i
CCN(CC)c1ccc(C(=O)n2cnc3ccccc32)cc1	30.0
Cc1ccccc1CS(=O)(=O)CCC(=O)NCc1ccccn1	i
N#C/C(C(=O)Oc1ccccc1)=C1/Nc2ccccc2-c2ccccc21	i
CCN(CC)c1ccc(-c2nn3c(-c4n[nH]c5c4CCC5)nnc3s2)cc1	57.8
COc1ccc(NC(=O)CSc2nc3c(cc2C#N)CN(C)CC3)cc1	37.0
C=CCOC(=O)C(C#N)c1nc2ccccc2nc1N1CCN(c2ccccc2OC)CC1 (configuration not stated)	i
COc1ccc(C2CC2/C(=N/OC(=O)c2cccs2)c2ccccc2)cc1 (configuration not stated)	i
C=CCOC(=O)C(C#N)c1nc2ccccc2nc1N1CCN(Cc2ccccc2)CC1 (configuration not stated)	i
COc1cccc(CN(C(=O)c2ccco2)C(C(=O)NC2CCCC2)c2cccnc2)c1 (configuration not stated)	i
N#Cc1c(NC(=O)CSc2nnc(-c3ccco3)n2-c2ccccc2)sc2c1CCC2	35.9
O=C(Nc1nc(-c2ccccn2)cs1)c1ncc(Cl)c(Cl)c1Cl	i
Cc1ccc(NC(=O)C2CCCN2S(=O)(=O)c2ccc(F)cc2)c(C)c1 (configuration not stated)	i
COc1ccc(NC(=O)CSc2nc(C)cc(C)n2)cc1	i
CCOc1c(OC(C)=O)ccc(/C=C2\N=C(SCC)SC2=O)c1[N+](=O)[O-]	30.1
COc1ccc(/C=C2\N=C(SC)SC2=O)cc1OC	i
Cc1nc(NC(C)C)c2cnn(CCc3ccccc3)c2n1	i
SMILES	Artemis endo inh
COc1cccc(C2CC(c3ccc(Cl)cc3Cl)Nc3nc(N)nn32)c1 (configuration not stated)	i
COc1ccc2c3c(cccc13)N(C)N=C2C	58.0
COc1ccc(C(C)=O)cc1COc1ccc(-n2cnnn2)cc1	i
C=CCc1cc(/C=N/NC(=O)CSc2nnc(CCCc3ccc(OC)cc3)o2)cc(OC)c1O	i
CCCCCCn1cnc2c(c1=O)c1nc3ccccc3nc1n2/N=C/c1ccco1	31.8
CCOC(=O)/C(C#N)=C1/C=Cc2ccccc2N1CC	i
Cc1cc(Cl)cc(Br)c1OCCNCC(C)O (configuration not stated)	30.6
CCO/C(C)=N/n1c2nc3ccccc3nc2c2c(=O)n(C3CCCC3)c(C)nc21	i
Cc1ccn2c(C(=O)c3ccc(Cl)cc3)cnc2c1	i
CC(=O)N(/N=C1\Sc2ccccc2C1=O)c1cccc(C)c1	36.0
CC(=O)N(C)/C=C1\Sc2ccccc2C1=O	i
Nn1c(SCC(=O)NC(=O)NCc2ccco2)nnc1-c1ccc(OC(F)F)cc1	i
COc1ccc(NC(=O)c2cccs2)cc1	i
O/N=C\c1cccn1-c1ccc(Br)cc1	i
COc1ccc(C(=O)c2c(C(F)(F)F)oc3c2C(=O)c2ccccc2C3=O)cc1	i
C=CCOC(=O)C1=C(C)NC(SC)=C(C#N)C1c1ccc(OCC)cc1 (configuration not stated)	i
Cc1[nH]n(-c2ccccc2)c(=S)c1C=Nc1cccc([N+](=O)[O-])c1	i
O=C(N/N=C/C=C/c1ccccc1)c1cc2c(ccc3ccccc32)o1	i
CCN(Cc1nc2ccccc2c(=O)[nH]1)Cc1cc(=O)oc2cc(OC)ccc12	i
COc1ccc2nc(NC(=O)C3CCN(S(=O)(=O)c4cnc[nH]4)CC3)sc2c1	i
CCOC(=O)C(C(=O)NCc1cccc(OC)c1)c1ncc(C(F)(F)F)cc1Cl (configuration not stated)	i
Cc1cc(Cl)ccc1NC(=S)NCCC(c1ccccc1)c1ccccc1	i
CC(C)(C)C(=O)Nc1ccc(C(=O)NNC(=O)Cc2ccccc2)cc1	i
Cc1ncc([N+](=O)[O-])n1CCOC(=O)c1ccc(Cl)cc1Cl	i
CCOC(=O)Cc1csc(NC(=O)CC(C)(C)C)n1	i
SMILES	Artemis endo inh
C1CCC(c2nn3c(-c4n[nH]c5c4CCC5)nnc3s2)CC1	i
COc1ccccc1CN(C(=O)c1ccco1)C(C(=O)NC1CCCC1)c1ccncc1 (configuration not stated)	83.5
CC1=NOC(=O)/C1=C\c1ccc(-c2cccc(Cl)c2)o1	i
COc1ccc(-c2ccc(C#N)c(SCC(=O)Nc3sc4c(c3C#N)CCC4)n2)cc1	i
Cc1c(Cl)c([N+](=O)[O-])nn1CC(=O)NC12CC3CC(CC(C3)C1)C2	i
O=C1N=C2SCCN2/C1=C\c1ccccc1Cl	i
CCc1ccccc1NC(=O)c1ccc(CN2CCC(Cc3ccccc3)CC2)cc1	i
Cc1noc(C)c1CSc1nc2ccccc2nc1NS(=O)(=O)c1ccc(Cl)cc1	33.1
C#CCNc1nc(CC)nc2c1nnn2Cc1ccccc1F	i

Screens from PubChem.
